# Measured values: the supplement of paper PMC10849652
# Of roughly 7,900 targets only a part is listed; those with a hit were picked by preference. About 0.6% of all pairs of compound and target were hits. A number with no mark means an inactive call.
# Tests used:
# Assay in all cases: log2 fold change, soluble protein after heating vs DMSO (PISA); higher = thermal stabilisation; K562 cells, 10 uM, 30 min; active = over 0.2 and 3.5 SD of the protein, either way, in both replicates (recomputed)
# erlotinib = compound: C#Cc1cccc(Nc2ncnc3cc(OCCOC)c(OCCOC)cc23)c1 [erlotinib]
# Procedure, shortened: (§1)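 Soluble protein was quantified by TMTpro 16plex LC-MS/MS after channel sums were equalised. It was obtained as the supernatant after 21,000xg for 90 min from pooled aliquots of K562 cells (2×10^6 cells/mL, 10 μM compound, 30 min) heated for 3 min across 48°C-58°C and extracted in PBS with 0.5% NP-40 at 4°C. Thermal stability values are relative to control samples and come from duplicates. They are given as log2 fold changes.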
# [1] = compound: C/C(=N\NC(=O)C1=CC(=CC=C1)S(=O)(=O)N2CCOCC2)/C3=C(C=CC(=C3)Cl)O
# Procedure, shortened: as §1
# [2] = compound: C1=CC(=C(C=C1Cl)C2=NC3=NC=CN=C3C(=N2)NC4=CC=NC=C4)F
# Procedure, shortened: as §1
# [3] = compound: C1=CC(=CC=C1C2=NC3=C(N2)C=C(C=C3)C(=O)N)OC4=CC=C(C=C4)Cl
# Procedure, shortened: as §1
# [4] = compound: C1=CC2=C(C=CC(=C2)/C=C\3/C(=O)NC(=NCC4=CC=CS4)S3)N=C1
# Procedure, shortened: as §1
# [5] = compound: C1=CC2=NC=CN=C2C=C1/C=C/3\C(=O)NC(=O)S3
# Procedure, shortened: as §1
# [6] = compound: C1=CC=C(C=C1)C2=NC(=C(N2)C3=CC=NC=C3)C4=CC(=C(C=C4)Cl)O
# Procedure, shortened: as §1
# [7] = compound: C1=CC=C2C(=C1)C3=NNC4=CC=CC(=C43)C2=O
# Procedure, shortened: as §1
# [8] = compound: C1CCN(C1)C(=O)NC2=CC=CC(=C2)NC3=NC=C(C(=N3)NCCC4=CN=CN4)Br
# Procedure, shortened: as §1
# [9] = compound: C1CN(CCC1(CC2=CC=C(C=C2)Cl)N)C3=NC=NC4=C3C=CN4
# Procedure, shortened: as §1
# IRAK-1-4 Inhibitor I = compound: C1COCCN1CCN2C3=CC=CC=C3N=C2NC(=O)C4=CC(=CC=C4)[N+](=O)[O-] [IRAK-1-4 Inhibitor I]
# Procedure, shortened: as §1
# ibrutinib = compound: C=CC(=O)N1CCC[C@@H](n2nc(-c3ccc(Oc4ccccc4)cc3)c3c(N)ncnc32)C1 [ibrutinib]
# Procedure, shortened: as §1
# [10] = compound: CC(=O)c1cnc2ccc(-c3cc(Cl)c(O)c(Cl)c3)nc2c1N[C@H]1CC[C@H](CN(C)C)CC1
# Procedure, shortened: as §1
# ralimetinib = compound: CC(C)(C)Cn1c(N)nc2ccc(-c3[nH]c(C(C)(C)C)nc3-c3ccc(F)cc3)nc21 [ralimetinib]
# Procedure, shortened: as §1
# [11] = compound: CC(C)(O)CC(=O)NCCn1ccc2ncnc(Nc3ccc(Oc4cccc(C(F)(F)F)c4)c(Cl)c3)c21
# Procedure, shortened: as §1
# [12] = compound: CC(C)C1=C2N=C(C=C(N2N=C1)NCC3=CC=CC=C3)NCCCCCCN
# Procedure, shortened: as §1
# [13] = compound: CC(C)C[C@@H](C=O)NC(=O)[C@H](CC(C)C)NC(=O)[C@H](CC(C)C)NC(=O)OCc1ccccc1
# Procedure, shortened: as §1
# pinometostat = compound: CC(C)N(C[C@H]1O[C@@H](n2cnc3c(N)ncnc32)[C@H](O)[C@@H]1O)[C@H]1C[C@@H](CCc2nc3cc(C(C)(C)C)ccc3[nH]2)C1 [pinometostat]
# Procedure, shortened: as §1
# [14] = compound: CC1=C(C(CC(=O)N1)C2=CC=C(C=C2)C(F)(F)F)C(=O)NC3=C(C=C4C(=C3)C=NN4)F
# Procedure, shortened: as §1
# [15] = compound: CC1=C(C2=C(C=C1)C(=O)C3=CC=CC=C3N2CCCN)C
# Procedure, shortened: as §1
# Chain of UniProt P11233 (P11233 whole entry, looked up): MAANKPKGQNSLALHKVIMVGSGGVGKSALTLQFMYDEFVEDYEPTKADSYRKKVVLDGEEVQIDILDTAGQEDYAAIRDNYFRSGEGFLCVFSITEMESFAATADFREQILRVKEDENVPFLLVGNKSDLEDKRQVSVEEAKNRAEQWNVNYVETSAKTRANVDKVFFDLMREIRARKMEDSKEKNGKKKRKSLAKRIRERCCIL
# Chain of UniProt O43665 (O43665 whole entry, looked up): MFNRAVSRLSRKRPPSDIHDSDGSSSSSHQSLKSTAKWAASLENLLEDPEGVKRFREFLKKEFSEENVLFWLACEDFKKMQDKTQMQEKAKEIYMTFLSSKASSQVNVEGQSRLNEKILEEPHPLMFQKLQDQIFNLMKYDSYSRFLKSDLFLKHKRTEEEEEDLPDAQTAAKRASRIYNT
# Chain of UniProt Q15382 (Q15382 whole entry, looked up): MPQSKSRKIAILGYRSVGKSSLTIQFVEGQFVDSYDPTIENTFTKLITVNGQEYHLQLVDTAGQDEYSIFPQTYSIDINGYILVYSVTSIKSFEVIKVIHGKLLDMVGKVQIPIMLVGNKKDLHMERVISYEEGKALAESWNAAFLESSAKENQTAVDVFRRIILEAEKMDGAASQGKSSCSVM
# Chain of UniProt P06400 (P06400 whole entry, looked up): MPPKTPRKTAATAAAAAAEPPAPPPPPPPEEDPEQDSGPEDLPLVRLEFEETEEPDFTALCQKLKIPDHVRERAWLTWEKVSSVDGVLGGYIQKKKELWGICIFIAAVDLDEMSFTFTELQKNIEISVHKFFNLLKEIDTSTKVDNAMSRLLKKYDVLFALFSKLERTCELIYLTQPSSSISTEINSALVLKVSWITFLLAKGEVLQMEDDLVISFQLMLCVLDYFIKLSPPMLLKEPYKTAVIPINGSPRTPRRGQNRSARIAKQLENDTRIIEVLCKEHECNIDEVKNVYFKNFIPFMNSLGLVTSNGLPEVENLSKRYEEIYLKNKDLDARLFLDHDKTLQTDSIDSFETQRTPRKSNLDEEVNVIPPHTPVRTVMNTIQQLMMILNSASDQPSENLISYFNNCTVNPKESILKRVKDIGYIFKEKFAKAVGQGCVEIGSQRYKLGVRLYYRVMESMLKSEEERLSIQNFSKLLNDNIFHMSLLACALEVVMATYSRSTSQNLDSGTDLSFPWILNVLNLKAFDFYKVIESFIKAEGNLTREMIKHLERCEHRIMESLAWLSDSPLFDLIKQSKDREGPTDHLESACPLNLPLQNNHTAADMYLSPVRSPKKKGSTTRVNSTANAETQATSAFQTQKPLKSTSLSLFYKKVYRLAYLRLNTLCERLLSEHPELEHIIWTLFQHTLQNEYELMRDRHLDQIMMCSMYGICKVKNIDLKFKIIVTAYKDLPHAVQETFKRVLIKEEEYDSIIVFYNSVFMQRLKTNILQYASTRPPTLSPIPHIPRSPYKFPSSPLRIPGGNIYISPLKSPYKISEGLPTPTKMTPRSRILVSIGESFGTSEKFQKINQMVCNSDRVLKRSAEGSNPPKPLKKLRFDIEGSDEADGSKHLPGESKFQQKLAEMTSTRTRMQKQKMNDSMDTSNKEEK
# Chain of UniProt P41440 (P41440 whole entry, looked up): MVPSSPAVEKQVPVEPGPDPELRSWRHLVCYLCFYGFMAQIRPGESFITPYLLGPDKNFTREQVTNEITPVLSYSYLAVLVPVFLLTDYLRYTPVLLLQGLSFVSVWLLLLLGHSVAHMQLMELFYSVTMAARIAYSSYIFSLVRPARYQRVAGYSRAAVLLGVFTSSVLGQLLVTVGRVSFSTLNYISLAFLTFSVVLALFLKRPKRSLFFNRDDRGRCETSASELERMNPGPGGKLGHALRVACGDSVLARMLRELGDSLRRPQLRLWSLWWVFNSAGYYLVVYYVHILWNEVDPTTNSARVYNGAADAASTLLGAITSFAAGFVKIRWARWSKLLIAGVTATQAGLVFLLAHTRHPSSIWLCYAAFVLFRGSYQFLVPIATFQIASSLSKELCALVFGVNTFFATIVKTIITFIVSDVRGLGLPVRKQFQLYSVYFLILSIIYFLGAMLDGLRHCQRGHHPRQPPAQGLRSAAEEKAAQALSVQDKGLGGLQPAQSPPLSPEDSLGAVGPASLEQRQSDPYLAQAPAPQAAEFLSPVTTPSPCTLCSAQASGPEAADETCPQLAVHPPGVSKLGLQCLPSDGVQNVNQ
# Chain of UniProt Q9H2M9 (Q9H2M9 whole entry, looked up): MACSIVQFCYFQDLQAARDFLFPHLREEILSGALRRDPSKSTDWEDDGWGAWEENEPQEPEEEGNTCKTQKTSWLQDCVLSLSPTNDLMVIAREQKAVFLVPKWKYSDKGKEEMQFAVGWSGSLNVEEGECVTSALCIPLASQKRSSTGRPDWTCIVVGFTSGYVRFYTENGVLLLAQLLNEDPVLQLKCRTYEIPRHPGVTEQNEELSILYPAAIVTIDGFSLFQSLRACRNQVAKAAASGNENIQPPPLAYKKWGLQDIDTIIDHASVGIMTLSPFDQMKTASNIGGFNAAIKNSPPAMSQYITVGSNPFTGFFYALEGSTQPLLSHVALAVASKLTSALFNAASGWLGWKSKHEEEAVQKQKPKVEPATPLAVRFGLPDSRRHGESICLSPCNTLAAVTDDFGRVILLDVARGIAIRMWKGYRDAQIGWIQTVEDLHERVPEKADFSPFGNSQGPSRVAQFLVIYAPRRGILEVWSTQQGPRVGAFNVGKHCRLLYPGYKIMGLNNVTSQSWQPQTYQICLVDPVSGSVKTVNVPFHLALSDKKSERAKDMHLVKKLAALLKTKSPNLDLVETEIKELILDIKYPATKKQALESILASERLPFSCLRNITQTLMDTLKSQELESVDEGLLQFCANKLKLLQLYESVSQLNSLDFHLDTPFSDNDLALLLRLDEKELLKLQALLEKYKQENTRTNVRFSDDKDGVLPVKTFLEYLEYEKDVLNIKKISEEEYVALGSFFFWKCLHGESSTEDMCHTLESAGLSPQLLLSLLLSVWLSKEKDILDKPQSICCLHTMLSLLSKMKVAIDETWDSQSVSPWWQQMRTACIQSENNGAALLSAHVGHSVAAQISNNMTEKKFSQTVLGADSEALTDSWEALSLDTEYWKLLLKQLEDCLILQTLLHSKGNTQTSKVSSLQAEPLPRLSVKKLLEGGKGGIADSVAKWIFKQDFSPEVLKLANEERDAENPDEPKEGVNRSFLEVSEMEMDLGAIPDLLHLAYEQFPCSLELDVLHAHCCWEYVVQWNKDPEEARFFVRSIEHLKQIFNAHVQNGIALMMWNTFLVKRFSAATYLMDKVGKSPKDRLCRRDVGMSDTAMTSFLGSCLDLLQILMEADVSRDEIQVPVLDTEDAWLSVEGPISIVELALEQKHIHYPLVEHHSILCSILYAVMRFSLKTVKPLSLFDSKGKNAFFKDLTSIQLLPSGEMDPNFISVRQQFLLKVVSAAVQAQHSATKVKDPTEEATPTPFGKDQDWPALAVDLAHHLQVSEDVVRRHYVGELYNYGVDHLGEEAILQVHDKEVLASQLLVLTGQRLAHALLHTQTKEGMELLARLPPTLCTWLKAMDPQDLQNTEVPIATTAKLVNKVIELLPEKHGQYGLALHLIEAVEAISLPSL
Target,log2 fold change (erlotinib),log2 fold change [1],log2 fold change [2],log2 fold change [3],log2 fold change [4],log2 fold change [5],log2 fold change [6],log2 fold change [7],log2 fold change [8],log2 fold change [9],log2 fold change (IRAK-1-4 Inhibitor I),log2 fold change (ibrutinib),log2 fold change [10],log2 fold change (ralimetinib),log2 fold change [11],log2 fold change [12],log2 fold change [13],log2 fold change (pinometostat),log2 fold change [14],log2 fold change [15]
SLC19A1 (UniProt P41440),-0.023,0.029,0.159,0.022,-0.006,0.103,0.118,-0.008,-0.009,0.08,0.017,-0.025,-0.034,0.005,-0.061,0.104,0.045,0.052,-0.045,0.073
RGS10 (UniProt O43665),-0.044,0.048,0.076,0.009,-0.03,0.002,0.073,-0.015,-0.069,0.036,0.046,0.047,-0.024,0.026,-0.025,-0.057,-0.004,0.087,-0.008,0.015
RPS2 (UniProt P15880),-0.199,-0.138,-0.323,0.047,-0.1,-0.039,-0.064,-0.041,0.086,-0.162,-0.101,0.042,0.085,0.055,0.019,-0.004,0.061,0.222,0.032,-0.682 (active)
RB1 (UniProt P06400),-0.007,0.041,0.012,0.016,0.124,0.04,0.034,-0.114,-0.065,-0.02,0.015,0.025,-0.761 (active),-0.06,-0.054,-0.386 (active),0.032,-0.006,-0.007,-0.035
RAB3GAP2 (UniProt Q9H2M9),0.068,0.083,-0.043,-0.058,0.035,-0.011,-0.025,0.004,-0.068,-0.018,-0.079,-0.016,-0.031,0.03,0,-0.26 (active),0.026,0.115,0.004,-0.016
RBBP6 (UniProt Q7Z6E9),-0.01,0.005,0.014,-0.034,-0.037,0,0.025,-0.005,-0.067,0.003,-0.099,-0.082,-0.114,0.02,0.044,-0.089,-0.023,-0.078,-0.021,-0.022
RALA (UniProt P11233),0.087,-0.005,0.033,-0.05,0.005,0.056,-0.076,-0.045,-0.066,0.104,-0.005,0.038,0.018,-0.113,0.096,0.103,-0.033,-0.123,-0.024,0.054
RHEB (UniProt Q15382),0.028,0.042,0.075,-0.041,0.008,0.008,-0.008,-0.004,-0.005,0.041,0.006,-0.016,-0.04,-0.112,-0.01,0.027,-0.055,-0.035,-0.014,0.093
